# According to the supplement of paper PMC4466140:
# Legend:
# Experiment in all cases: SPOT peptide array binding signal intensity (averaged, normalized) (arbitrary units (background-subtracted, floor 0; scale differs between SH3 domains)); higher = stronger binding of the SH3 domain to the peptide
# ScBbc1 = target: ScBbc1
# Method in brief: (§1)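 Four yeast species supplied the SH3 domains, which were expressed as GST fusions in E. coli BL21(DE3) and purified on glutathione Sepharose. Incubation with cellulose membranes carrying synthetic 15-mer peptides, cysteines exchanged for serines, ran overnight at 4°C at 10 μg/ml in TBS-based blocking buffer. Binding signal is reported as normalized, background-subtracted spot intensity averaged over replicates, in arbitrary units not shared between domains.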
# ScBem1-D1 = target: ScBem1-D1
# Method in brief: as §1
# ScBzz1-D1 = target: ScBzz1-D1
# Method in brief: as §1
# ScBzz1-D2 = target: ScBzz1-D2
# Method in brief: as §1
# ScCyk3 = target: ScCyk3
# Method in brief: as §1
# ScFus1 = target: ScFus1
# Method in brief: as §1
# ScHof1 = target: ScHof1
# Method in brief: as §1
# ScHse1 = target: ScHse1
# Method in brief: as §1
# ScLsb1 = target: ScLsb1
# Method in brief: as §1
# ScLsb2 = target: ScLsb2
# Method in brief: as §1
# ScLsb3 = target: ScLsb3
# Method in brief: as §1
# ScLsb4 = target: ScLsb4
# Method in brief: as §1
# ScMyo3 = target: ScMyo3
# Method in brief: as §1
# ScMyo5 = target: ScMyo5
# Method in brief: as §1
# ScNbp2 = target: ScNbp2
# Method in brief: as §1
# ScPex13 = target: ScPex13
# Method in brief: as §1
# ScRvs167 = target: ScRvs167
# Method in brief: as §1
# ScSho1 = target: ScSho1
# Method in brief: as §1
# ScSla1-D1-D2 = target: ScSla1-D1-D2
# Method in brief: as §1
# ScSla1-D3 = target: ScSla1-D3
# Method in brief: as §1
# SpAbp1-D1 = target: SpAbp1-D1
# Method in brief: as §1
# SpBbc1 = target: SpBbc1
# Method in brief: as §1
# SpBzz1-D1 = target: SpBzz1-D1
# Method in brief: as §1
# SpBzz1-D2 = target: SpBzz1-D2
# Method in brief: as §1
# SpCyk3 = target: SpCyk3
# Method in brief: as §1
# SpHof1 = target: SpHof1
# Method in brief: as §1
# SpHof1-2 = target: SpHof1-2
# Method in brief: as §1
# SpHof1-3 = target: SpHof1-3
# Method in brief: as §1
# SpHse1 = target: SpHse1
# Method in brief: as §1
# SpLsb1 = target: SpLsb1
# Method in brief: as §1
# SpLsb4 = target: SpLsb4
# Method in brief: as §1
# SpMyo1 = target: SpMyo1
# Method in brief: as §1
# SpNbp2 = target: SpNbp2
# Method in brief: as §1
# SpPex13 = target: SpPex13
# Method in brief: as §1
# SpRvs167 = target: SpRvs167
# Method in brief: as §1
# SpSla1-D1-D2 = target: SpSla1-D1-D2
# Method in brief: as §1
# SpSla1-D3 = target: SpSla1-D3
# Method in brief: as §1
binder,measurement,setting,value
KWVRRPKLMTPLTFS,SPOT peptide array binding signal intensity,ScBbc1,23
same,SPOT peptide array binding signal intensity,ScBem1-D1,91.5
same,SPOT peptide array binding signal intensity,ScBzz1-D1,50.5
same,SPOT peptide array binding signal intensity,ScBzz1-D2,59
same,SPOT peptide array binding signal intensity,ScCyk3,64.5
same,SPOT peptide array binding signal intensity,ScFus1,1090
same,SPOT peptide array binding signal intensity,ScHof1,3.75
same,SPOT peptide array binding signal intensity,ScHse1,1650
same,SPOT peptide array binding signal intensity,ScLsb1,132
same,SPOT peptide array binding signal intensity,ScLsb2,15.5
same,SPOT peptide array binding signal intensity,ScLsb3,166
same,SPOT peptide array binding signal intensity,ScLsb4,32.5
same,SPOT peptide array binding signal intensity,ScMyo3,3.5
same,SPOT peptide array binding signal intensity,ScMyo5,5.25
same,SPOT peptide array binding signal intensity,ScNbp2,818
same,SPOT peptide array binding signal intensity,ScPex13,56.8
same,SPOT peptide array binding signal intensity,ScRvs167,121
same,SPOT peptide array binding signal intensity,ScSho1,1880
same,SPOT peptide array binding signal intensity,ScSla1-D1-D2,735
same,SPOT peptide array binding signal intensity,ScSla1-D3,161
same,SPOT peptide array binding signal intensity,SpAbp1-D1,289
same,SPOT peptide array binding signal intensity,SpBbc1,7
same,SPOT peptide array binding signal intensity,SpBzz1-D1,176
same,SPOT peptide array binding signal intensity,SpBzz1-D2,0.5
same,SPOT peptide array binding signal intensity,SpCyk3,7
same,SPOT peptide array binding signal intensity,SpHof1,158
same,SPOT peptide array binding signal intensity,SpHof1-2,17
same,SPOT peptide array binding signal intensity,SpHof1-3,450
same,SPOT peptide array binding signal intensity,SpHse1,666
same,SPOT peptide array binding signal intensity,SpLsb1,466
same,SPOT peptide array binding signal intensity,SpLsb4,500
same,SPOT peptide array binding signal intensity,SpMyo1,8.75
same,SPOT peptide array binding signal intensity,SpNbp2,558
same,SPOT peptide array binding signal intensity,SpPex13,217
same,SPOT peptide array binding signal intensity,SpRvs167,34.2
same,SPOT peptide array binding signal intensity,SpSla1-D1-D2,1.5
same,SPOT peptide array binding signal intensity,SpSla1-D3,62
